Laboratory results taken from PubChem BioAssay.
A number with no mark means an inactive call. Some of the results follow. The source made the active and inactive calls.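 Rule for the calls, unless noted: active = mean inhibition over 43.08%, the solvent-only control mean plus 3 SD; inactive = the rest.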

What was measured:
[1] = target: Nuclear receptor coactivator 3 (Homo sapiens) (UniProt Q9Y6Q9); assay: NCOA3 GAL4-fusion reporter inhibition – cell-based, luminescence, quadruplicate, confirmation (AID 588792); conditions: HEK293 GAL4-SRC3 luciferase reporter, at 3.6 µM, stronger effect = higher value;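 note: 0% = DMSO treated cells and 100% = gossypol at 36 µM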
[2] = system: transactivating tegument protein VP16 (Human herpesvirus 1), Gal4-VP16 luciferase reporter; assay: repression of VP16-driven luciferase reporter – cell-based, luminescence, high throughput, counter-screen for SRC3 inhibitor project (AID 588794; in the data active = inhibition above about 30%); conditions: mammalian cells, at 3.6 µM, stronger effect = higher value
[3] = system: transactivating tegument protein VP16 (Human herpesvirus 1); assay: compounds suppressing VP16-driven luciferase signal – cell-based, luminescence, single concentration, counter-screen for SRC2 inhibitor project (AID 652007; in the data active = inhibition above about 36%); conditions: cell-based VP16 transactivation luciferase reporter, at 8.9 µM, stronger effect = higher value
[4] = target: Nuclear receptor coactivator 2 (Homo sapiens) (UniProt Q15596); assay: inhibition of GAL4-SRC2 driven luciferase expression – cell-based, luminescence, HEK293, triplicate, confirmation (AID 652008;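 active = mean inhibition above 46.5%, the solvent-only control mean plus 3 SD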;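 note: 0% = DMSO-treated cells and 100% = Gossypol at 36 µM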); conditions: HEK293 GAL4-SRC2 luciferase reporter, at 8.9 µM, stronger effect = higher value
[5] = target: Nuclear receptor subfamily 5 group A member 2 (Homo sapiens) (UniProt O00482); assay: NR5A2 activity suppression in reporter cells – cell-based, luminescence, confirmation (AID 651613; in the data active = inhibition above about 42%;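 note: HEK293T cells co-transfected with LRH-1 and StAR promoter luciferase reporter; 0% = vehicle wells and 100% = parental cells lacking receptor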); conditions: cell-based LRH-1 luciferase reporter, inverse agonism; at 3.6 µM; stronger effect = higher value
[6] = target: Steroidogenic factor 1 (Homo sapiens) (UniProt Q13285); assay: inverse agonism at SF1 nuclear receptor – cell-based, luminescence, high throughput, counter-screen for LRH-1 inverse agonist project (AID 651614; in the data active = inhibition above about 44%;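 note: cells cotransfected with StAR promoter reporter and SF1 expression vector; 0% = vehicle on cells with receptor and 100% = vehicle on cells lacking receptor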); conditions: cell-based SF1 luciferase reporter, at 3.6 µM, stronger effect = higher value
[7] = StAR promoter reporter inhibitors, counter-screen for LRH-1 inverse agonist project, cell-based, luminescence, high throughput (AID 651611; in the data active = inhibition above about 28%); conditions: StAR promoter luciferase reporter counterscreen, at 3.6 µM, stronger effect = higher value
[8] = compounds suppressing VP16-driven luciferase signal – cell-based, luminescence, high throughput, counter-screen for LRH-1 inverse agonist project (AID 651615; in the data active = inhibition above about 33%); conditions: Gal4-VP16 luciferase reporter cells, at 3.6 µM, stronger effect = higher value
[9] = VP16-driven transactivation reporter suppression – cell-based, luminescence, HEK293, counter-screen for COUP-TFII antagonist project (AID 687007; in the data active = inhibition above about 13%); conditions: HEK293 Gal4-VP16 luciferase reporter, at 8.5 µM, stronger effect = higher value
[10] = target: COUP transcription factor 2 (Homo sapiens) (UniProt P24468); assay: retest of COUP-TFII reporter suppressors – cell-based, luciferase reporter, HEK293, triplicate, confirmation (AID 687008;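 active = mean inhibition over three repeats above a set limit taken from the earlier primary screen, cut at about 38% in these data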;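 note: 100% = cells given the luciferase reporter alone without the COUP-TF2 vector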); conditions: HEK293 NGFI-A luciferase reporter, luminescence; at 8.5 µM; stronger effect = higher value
Sequence of COUP transcription factor 2 (Homo sapiens) (P24468 whole entry, looked up): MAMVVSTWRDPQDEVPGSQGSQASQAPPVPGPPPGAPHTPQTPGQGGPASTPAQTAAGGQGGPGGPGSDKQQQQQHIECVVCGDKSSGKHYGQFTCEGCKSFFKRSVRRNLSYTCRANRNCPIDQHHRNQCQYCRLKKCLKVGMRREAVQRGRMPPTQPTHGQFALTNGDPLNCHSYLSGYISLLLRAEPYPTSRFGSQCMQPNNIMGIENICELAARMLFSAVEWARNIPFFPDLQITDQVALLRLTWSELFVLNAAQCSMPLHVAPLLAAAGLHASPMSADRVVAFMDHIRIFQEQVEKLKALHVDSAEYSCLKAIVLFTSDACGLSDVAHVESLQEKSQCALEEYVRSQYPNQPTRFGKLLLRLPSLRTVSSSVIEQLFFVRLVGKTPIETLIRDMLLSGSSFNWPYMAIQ

Sequence of Steroidogenic factor 1 (Homo sapiens) (Q13285 whole entry, looked up): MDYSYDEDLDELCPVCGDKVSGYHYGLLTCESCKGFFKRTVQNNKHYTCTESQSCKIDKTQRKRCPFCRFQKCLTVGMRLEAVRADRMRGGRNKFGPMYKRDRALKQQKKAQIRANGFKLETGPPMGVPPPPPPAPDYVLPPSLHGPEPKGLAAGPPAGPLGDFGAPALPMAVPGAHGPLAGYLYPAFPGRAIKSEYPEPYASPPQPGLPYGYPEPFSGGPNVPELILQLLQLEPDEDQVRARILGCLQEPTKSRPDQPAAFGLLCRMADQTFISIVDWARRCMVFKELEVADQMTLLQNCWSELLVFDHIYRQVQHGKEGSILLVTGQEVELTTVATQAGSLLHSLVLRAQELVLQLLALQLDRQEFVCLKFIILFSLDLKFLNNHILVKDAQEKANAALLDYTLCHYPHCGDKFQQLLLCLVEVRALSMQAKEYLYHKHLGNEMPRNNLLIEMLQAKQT
Sequence of Nuclear receptor coactivator 2 (Homo sapiens) (Q15596 whole entry, looked up, the tested form may be a part): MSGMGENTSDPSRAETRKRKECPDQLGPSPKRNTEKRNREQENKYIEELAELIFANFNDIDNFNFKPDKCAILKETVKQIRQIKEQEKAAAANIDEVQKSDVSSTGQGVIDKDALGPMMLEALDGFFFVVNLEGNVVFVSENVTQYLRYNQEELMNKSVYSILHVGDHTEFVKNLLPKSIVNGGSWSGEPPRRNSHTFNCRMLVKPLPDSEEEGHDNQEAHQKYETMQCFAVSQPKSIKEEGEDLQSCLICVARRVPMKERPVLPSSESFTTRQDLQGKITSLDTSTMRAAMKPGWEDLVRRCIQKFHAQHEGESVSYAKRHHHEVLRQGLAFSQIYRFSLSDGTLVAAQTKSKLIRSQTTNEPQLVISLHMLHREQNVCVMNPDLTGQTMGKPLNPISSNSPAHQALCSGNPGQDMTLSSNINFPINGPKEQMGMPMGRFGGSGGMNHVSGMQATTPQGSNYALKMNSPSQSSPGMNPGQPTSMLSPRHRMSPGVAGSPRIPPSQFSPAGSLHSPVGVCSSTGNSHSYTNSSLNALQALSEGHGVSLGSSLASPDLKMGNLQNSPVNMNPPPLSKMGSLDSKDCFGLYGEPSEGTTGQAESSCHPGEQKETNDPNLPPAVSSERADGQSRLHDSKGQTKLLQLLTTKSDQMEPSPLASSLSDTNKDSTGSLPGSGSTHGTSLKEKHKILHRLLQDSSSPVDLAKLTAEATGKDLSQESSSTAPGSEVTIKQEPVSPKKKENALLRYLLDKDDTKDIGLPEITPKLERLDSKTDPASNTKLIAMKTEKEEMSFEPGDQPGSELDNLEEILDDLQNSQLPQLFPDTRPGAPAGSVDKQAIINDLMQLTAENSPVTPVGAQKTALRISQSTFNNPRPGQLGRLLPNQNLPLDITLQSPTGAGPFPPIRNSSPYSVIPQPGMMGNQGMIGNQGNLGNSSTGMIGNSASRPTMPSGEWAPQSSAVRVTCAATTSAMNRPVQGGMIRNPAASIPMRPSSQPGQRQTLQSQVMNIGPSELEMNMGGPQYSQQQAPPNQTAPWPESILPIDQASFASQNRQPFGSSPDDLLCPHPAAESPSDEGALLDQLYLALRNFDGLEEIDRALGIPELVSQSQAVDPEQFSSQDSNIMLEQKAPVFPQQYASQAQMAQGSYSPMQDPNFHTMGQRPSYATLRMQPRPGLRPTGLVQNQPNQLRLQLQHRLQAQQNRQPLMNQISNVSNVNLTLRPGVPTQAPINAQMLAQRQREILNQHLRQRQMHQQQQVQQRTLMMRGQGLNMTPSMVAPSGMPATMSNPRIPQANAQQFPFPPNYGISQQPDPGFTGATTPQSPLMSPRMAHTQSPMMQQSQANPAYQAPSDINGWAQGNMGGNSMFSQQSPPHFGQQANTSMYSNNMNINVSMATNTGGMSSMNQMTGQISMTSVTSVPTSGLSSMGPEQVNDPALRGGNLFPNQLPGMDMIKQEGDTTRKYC
Sequence of Nuclear receptor coactivator 3 (Homo sapiens) (Q9Y6Q9 whole entry, looked up, the tested form may be a part): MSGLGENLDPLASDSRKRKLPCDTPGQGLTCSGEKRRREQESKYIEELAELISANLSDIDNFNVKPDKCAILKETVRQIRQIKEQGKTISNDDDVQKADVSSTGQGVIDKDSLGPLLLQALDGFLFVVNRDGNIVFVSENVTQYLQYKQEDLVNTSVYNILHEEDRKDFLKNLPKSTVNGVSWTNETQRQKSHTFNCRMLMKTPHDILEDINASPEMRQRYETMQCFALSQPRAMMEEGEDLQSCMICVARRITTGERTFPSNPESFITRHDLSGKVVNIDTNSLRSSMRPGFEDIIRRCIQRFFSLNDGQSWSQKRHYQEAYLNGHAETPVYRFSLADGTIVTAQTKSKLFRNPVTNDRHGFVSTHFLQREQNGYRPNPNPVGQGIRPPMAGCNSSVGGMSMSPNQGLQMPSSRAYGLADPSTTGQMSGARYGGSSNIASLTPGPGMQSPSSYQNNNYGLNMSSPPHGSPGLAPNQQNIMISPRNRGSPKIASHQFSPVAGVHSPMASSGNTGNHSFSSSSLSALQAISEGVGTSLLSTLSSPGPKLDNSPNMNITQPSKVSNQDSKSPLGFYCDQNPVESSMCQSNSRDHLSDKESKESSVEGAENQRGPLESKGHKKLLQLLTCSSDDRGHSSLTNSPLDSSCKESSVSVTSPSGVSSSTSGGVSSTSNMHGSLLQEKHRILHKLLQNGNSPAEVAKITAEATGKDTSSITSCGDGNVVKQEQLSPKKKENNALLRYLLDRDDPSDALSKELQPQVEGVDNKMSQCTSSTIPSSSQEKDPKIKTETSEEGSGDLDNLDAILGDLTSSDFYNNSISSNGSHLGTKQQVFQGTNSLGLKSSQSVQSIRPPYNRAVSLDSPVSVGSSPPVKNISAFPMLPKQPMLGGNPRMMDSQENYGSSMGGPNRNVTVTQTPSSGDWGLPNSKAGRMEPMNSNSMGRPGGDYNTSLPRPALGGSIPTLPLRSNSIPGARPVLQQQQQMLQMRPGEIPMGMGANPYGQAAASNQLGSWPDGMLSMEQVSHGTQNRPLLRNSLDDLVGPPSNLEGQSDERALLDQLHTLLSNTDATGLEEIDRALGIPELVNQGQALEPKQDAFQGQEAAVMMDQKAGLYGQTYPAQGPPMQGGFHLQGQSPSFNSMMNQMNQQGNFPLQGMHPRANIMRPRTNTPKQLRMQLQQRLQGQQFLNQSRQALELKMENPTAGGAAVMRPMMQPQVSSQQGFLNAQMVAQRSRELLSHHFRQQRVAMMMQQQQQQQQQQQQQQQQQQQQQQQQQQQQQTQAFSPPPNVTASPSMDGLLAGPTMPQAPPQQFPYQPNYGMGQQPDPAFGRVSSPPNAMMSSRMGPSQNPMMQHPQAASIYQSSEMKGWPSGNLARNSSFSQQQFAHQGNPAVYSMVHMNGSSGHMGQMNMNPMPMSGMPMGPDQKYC
Sequence of Nuclear receptor subfamily 5 group A member 2 (Homo sapiens) (O00482 whole entry, looked up): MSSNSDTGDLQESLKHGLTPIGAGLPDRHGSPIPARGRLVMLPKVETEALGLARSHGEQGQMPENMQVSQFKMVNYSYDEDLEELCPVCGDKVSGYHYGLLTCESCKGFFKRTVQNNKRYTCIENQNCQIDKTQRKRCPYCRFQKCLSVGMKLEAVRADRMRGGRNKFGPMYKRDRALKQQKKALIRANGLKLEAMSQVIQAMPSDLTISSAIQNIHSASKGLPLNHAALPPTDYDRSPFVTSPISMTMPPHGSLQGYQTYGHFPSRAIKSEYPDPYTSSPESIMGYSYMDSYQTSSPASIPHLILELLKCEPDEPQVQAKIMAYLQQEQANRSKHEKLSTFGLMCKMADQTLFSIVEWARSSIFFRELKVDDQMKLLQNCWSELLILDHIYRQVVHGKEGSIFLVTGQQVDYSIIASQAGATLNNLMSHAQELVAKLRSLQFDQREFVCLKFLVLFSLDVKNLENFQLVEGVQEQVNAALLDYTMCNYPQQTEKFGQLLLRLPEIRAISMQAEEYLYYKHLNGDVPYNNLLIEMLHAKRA

O=S(=O)(/C(=C/c1ccc(C(F)(F)F)cc1)c1nc2ccccc2[nH]1)c1ccccc1
inhibition [1]: 61.5% (active)
inhibition [2]: 58.3% (active)
inhibition [3]: 71.8% (active)
inhibition [4]: 30.6%

CC(=O)Nc1ccc(NC2=C/C(=N/S(=O)(=O)c3cccs3)c3ccccc3C2=O)cc1
inhibition [1]: 3.29%
inhibition [2]: 9.98%
inhibition [3]: 9.81%
inhibition [4]: 49.5% (active)

Cc1nc([N+](=O)[O-])c(Sc2nc3ccccc3n2C)n1Cc1ccccc1
inhibition [1]: 30.1%
inhibition [2]: 13.4%
inhibition [3]: 31.9%
inhibition [4]: 46.5%

O=C(Nc1ccccc1)NN(C(=O)CCl)c1ccccc1
inhibition [1]: -0.31%
inhibition [2]: 13.4%
inhibition [3]: 32.9%
inhibition [4]: 56.9% (active)

COc1ccc(/C=C/C(=O)c2ccc3c4c(cccc24)CC3)cc1OC
inhibition [1]: 21.5%
inhibition [2]: 25.6%
inhibition [3]: 25.2%
inhibition [4]: 67.6% (active)

CCOC(=O)c1c(C)nn(-c2ccc(NC(=O)/C=C/C(=O)O)cc2)c1C
inhibition [1]: 10.7%
inhibition [2]: -2.88%
inhibition [3]: 8.16%
inhibition [4]: 62.7% (active)

Cc1nn(C)cc1C(C)NC(=O)c1cc(COc2cccc3cnccc23)on1 (stereo unspecified)
inhibition [1]: 18.6%
inhibition [2]: 24.9%
inhibition [3]: -5.71%
inhibition [4]: 33.3%

O=C(NCCCn1ccnc1)c1ccc(N2CCCCCC2)c([N+](=O)[O-])c1
inhibition [1]: 50.3% (active)
inhibition [2]: -23.6%
inhibition [3]: 26.9%
inhibition [4]: 54.3% (active)

Cn1c(/C=C/c2ccc(Br)cc2)c([N+](=O)[O-])c(=O)n(C)c1=O
inhibition [1]: 45.2% (active)
inhibition [2]: 47.8% (active)
inhibition [3]: 15.8%
inhibition [4]: 40.7%

CCN(CC)S(=O)(=O)c1cccc(C(=O)N/N=C(\C)c2ccc(O)cc2O)c1
inhibition [1]: 66.7% (active)
inhibition [2]: 43.7% (active)
inhibition [3]: 2.49%
inhibition [4]: 31.6%

CC(C)(C)C(=O)Nc1ccc(C(=O)N/N=C/c2ccccc2OC(=O)c2ccc(Cl)cc2)cc1
inhibition [1]: 27.4%
inhibition [2]: 7.22%
inhibition [3]: 6.84%
inhibition [4]: 35.1%

O=C1Cc2c([nH]c3ccc([N+](=O)[O-])cc23)-c2ccccc2N1
inhibition [1]: 91.9% (active)
inhibition [2]: 88.9% (active)
inhibition [3]: 23.5%
inhibition [4]: 51% (active)

CCOc1ccc(C(=O)O/N=C(\N)c2ccccn2)cc1
inhibition [1]: -0.86%
inhibition [2]: -11.6%
inhibition [3]: 15.8%
inhibition [4]: 21.9%

Cc1cc(C)cc(OCC(=O)NCC2CCCO2)c1 (stereo unspecified)
inhibition [1]: 18.4%
inhibition [2]: -9.18%
inhibition [3]: -1.96%
inhibition [4]: 28.9%

CC[C@@]1(O)C(=O)OCc2c1cc1n(c2=O)Cc2cc3c(CN(C)C)c(O)ccc3nc2-1
inhibition [1]: 89.8% (active)
inhibition [2]: 53.2% (active)
inhibition [5]: 99.7% (active)
inhibition [6]: 85.7% (active)
inhibition [3]: 32.9%
inhibition [4]: 46%

C=C1C(=O)[C@]23C[C@H]1CCC2[C@@]1(C)C(C[C@@H]3O)[C@](C)(C(=O)OC)CC[C@@H]1OC(C)=O (stereo partly specified)
inhibition [1]: 62.7% (active)
inhibition [2]: 44.9% (active)
inhibition [7]: 61.7% (active)
inhibition [5]: 70.7% (active)
inhibition [6]: 80.6% (active)
inhibition [8]: 76.2% (active)
inhibition [3]: 83.2% (active)
inhibition [4]: 99% (active)

O=C(/C=C/c1ccccc1)CC(O)(c1ccccc1)C(F)(F)C(F)F (stereo unspecified)
inhibition [1]: 11%
inhibition [2]: 4.32%
inhibition [3]: 7.22%
inhibition [4]: 19.9%

COc1cccc(F)c1C(C[N+](=O)[O-])c1c(N)n(C)c(=O)n(C)c1=O (stereo unspecified)
inhibition [1]: 42.5%
inhibition [2]: 24.4%
inhibition [3]: 14.7%
inhibition [4]: 28.2%

Cc1ccc(-n2c(C)cc(C(=O)COc3cccnc3[N+](=O)[O-])c2C)cc1
inhibition [1]: 34.5%
inhibition [2]: -10.3%
inhibition [3]: -23%
inhibition [4]: 64% (active)

CCCCCCC[N+](CC)(CC)CCCCc1ccc(Cl)cc1
inhibition [1]: 22.1%
inhibition [2]: 28.2%
inhibition [5]: 79% (active)
inhibition [6]: 66.2% (active)

CCc1ccc(/C=C/C(=O)c2c(C)cc(C)[nH]c2=O)cc1
inhibition [1]: 55.5% (active)
inhibition [2]: 50.1% (active)
inhibition [3]: 17.5%
inhibition [4]: 40.1%

CC[n+]1cc(C)ccc1/C=C/c1ccc(N(C)C)cc1
inhibition [1]: 45.1% (active)
inhibition [2]: 58.8% (active)
inhibition [7]: 57% (active)
inhibition [5]: 91.7% (active)
inhibition [6]: 85.7% (active)
inhibition [8]: 80% (active)
inhibition [9]: -0.96%
inhibition [10]: 62.6% (active)

CC(C)(C)C(=O)Nc1ccc(-c2cc3cc(Cl)ccc3o2)cc1
inhibition [1]: -53%
inhibition [2]: -26.2%
inhibition [3]: -83.9%
inhibition [4]: -30.7%

Cc1ccc(C2=NN(C(=O)CCl)C(c3cccs3)C2)o1 (stereo unspecified)
inhibition [1]: 36.8%
inhibition [2]: 13.5%
inhibition [3]: 17.2%
inhibition [4]: 56.9% (active)
